# Data reported in US20120264815, “REVERSIBLE PLATELET INHIBITION” (DUKE UNIVERSITY, published 2012).
# Target: von Willebrand factor (VWF) (Homo sapiens, UniProt P04275 P04275:764-2813)
# Test: filter; binding decreased
# Details: tags: Haematologic Technologies Inc. (factor VIII free); label: 5'-32P; ssRNA; 2'-F pyrimidines
# Procedure: Dissociation constants (Kd) of each truncate were determined using double-filter nitrocellulose filter binding assays (Pergolizzi et al, Blood 108:862-869 (2006)). All binding studies were performed in binding buffer F (20 mM HEPES, pH 7.4, 150 mM NaCl, 2 mM CaCl₂, and 0.1% BSA) at 37° C. Human purified VWF (with factor VIII and factor VIII free) was purchased from Haematologic Technologies Inc. (Essex Junction, VT) and used in the double-filter nitrocellulose filter binding assay to determine the Kd of individual clones. Briefly, RNA was dephosphorylated using bacterial alkaline phosphatase (Gibco BRL, Gaithberg, Md.) and end-labeled at the 5′ end with T4 polynucleotide kinase (New England Biolabs, Beverly, Mass.) and [γ³²P] ATP (Amersham Pharmacia Biotech, Piscataway, N.J.). Direct binding was performed by incubating ³²P—RNA with VWF in physiological buffer+1 mg/ml BSA at 37° C. for 5 min. The fraction of the nucleic acid-protein complex which bound to the nitrocellulose membrane was quantified with a phosphoimager (Molecular Dynamics, Sunnyvale, Calif.).
row,Sequence,binding signal [% Bmax]
1,GGGAGGACGAUGCGGUGGACGAACUGCCCUCAGCUACUUUCAUGUUGCUGACGCACAGACAGC,36
2,GGGAGGACGAUGCGGUGGACGAACUGCCCUCAGCUACUUUCAUGUUGCUGACGCACAGACGACUCG,28
3,GGGAGGACGAUGCGGUGGACGAACUGCCCUCAGCUACUUUCAUGUUGCUGACGCACAGACGACUCGCUG,50
4,GGGAGGAACUGCCCUCAGCUACUUUCAUGUUGCUGACGCACAGACGACUCGCUG,45
5,GGGAGGACGAUGCGGUGGACGAACUGCCCUCAGCUACUUUCAUGUUGCUGACGCACAGA,22
6,GGGAGGACGAACUGCCCUCAGCUACUUUCAUGUUGCUGACGCACAGACGACUCGCUG,58
7,GGGAGGACGAUGCGGUGGACGAACUGCCCUCAGCUACUUUCAUGUUGCUGACGCACAGACGACUCGCUGAGG,50
